# In PubChem BioAssay AID449762 (Southern Research Specialized Biocontainment Screening …, 2010):
# The whole screen tested about 330,000 compounds, of which about 1,900 (0.58%) were called active. Inconclusive results (about 4%) are left out. These entries were drawn from the full list. Entries with a potency or affinity are not part of this list. A number with no mark means an inactive call. Cut-off read from the data, not from the text of the source: inconclusive = inhibition above about 70% without an active follow-up result; inactive = below that.
# Test: M. tuberculosis growth inhibition, HTS (AID 449762);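 note: bacterial growth assessed after seven days of incubation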
# Conditions: M. tuberculosis H37Rv growth inhibition, 7H9 media; at 25 µM; stronger effect = higher value
row,Compound,inhibition
1,Cc1cccc(Nc2nc(N)c([N+](=O)[O-])c(N3CCCC(C)C3)n2)c1 (stereo unspecified),10.2%
2,Cc1ccc(Nc2nc(N)c([N+](=O)[O-])c(N3CCC(C)CC3)n2)cc1C,-4.24%
3,CC(NC(=O)c1cccnc1)C(c1cccs1)N1CCN(c2ccccc2F)CC1 (stereo unspecified),-3.95%
4,CC(C)(C)c1ccc(Oc2ccc(N)cn2)cc1,14.1%
5,O=Cc1ccc(Oc2ccc(F)cc2)nc1,0.87%
6,O=C(NCc1ccccc1Cl)c1cnc2n(c1=O)CCS2,-6.04%
7,Cn1cccc1/C=C1\C(=O)NC(=O)N(Cc2ccccc2)C1=O,3.31%
8,Cn1cccc1/C=C1/C(=O)NC(=O)N(Cc2ccc(F)cc2)C1=O,11.8%
9,N=C1C(c2nc3ccccc3s2)=C(O)CN1C1CCCCC1,8.1%
10,COC(=O)c1cc(NC(=O)CN(C)C2CCS(=O)(=O)C2)cc(C(=O)OC)c1 (stereo unspecified),-0.88%
11,C/C(=N\Nc1nc(C)cc(-c2ccccc2)n1)c1ccccc1,9.83%
12,COc1cc(N/N=C(\C)c2ccc(O)c(C)c2)nc(-c2ccccc2)n1,40.1%
13,CC(=O)CC(=O)NC(=NC1CCCCC1)Nc1nc(C)cc(C)n1,43.2%
14,CN(C)P(=NC(=S)c1cccn1C)(N(C)C)N(C)C,0.74%
15,Cc1ccc(-n2cccc2C(=O)NS(=O)(=O)c2ccc(C)cc2)cc1,-6.77%
16,C#CC(=O)CCC1CCCN1C(=O)OC(C)(C)C (stereo unspecified),5.07%
17,Cc1ccc(S(=O)(=O)N2CCOCC2)cc1NC(=O)COC(=O)C1(C)CC1(Cl)Cl (stereo unspecified),11.2%
18,Cc1cc(=O)n2ccsc2n1,0.36%
19,Cc1ccn2c(=O)cc(C)nc2c1,-4.1%
20,CC(=O)OCn1ncc(N2CCOCC2)c(Br)c1=O,-0.34%
21,CCOC(=O)c1cnn(CCOC(=O)c2ccc(F)cc2)c1NC(=O)c1ccc(F)cc1,0.06%
22,COc1cc(OC)cc(C(=O)NC2CCCN(Cc3ccc(Cl)cc3)C2)c1 (stereo unspecified),7.21%
23,Cc1nnc(SCC(=O)NC(=O)NC(C)(C)C)n1N,4.56%
24,CCc1nc(N2CCN(C(=O)c3ccccc3)CC2)c(C#N)c2c1COC(C)(C)C2,15.8%

row,Compound,inhibition
1,CC1(C)Cc2c(C#N)c(N3CCOCC3)nc(Cc3ccccc3)c2CO1,1.75%
2,COc1ccc(Cn2c(=O)[nH]c3cc(C(=O)NCCCN4CCCCC4)ccc3c2=O)cc1,-8.19%
3,CCC1Nc2ncnc(N3CCN(c4ccccn4)CC3)c2N(Cc2ccc(Cl)cc2)C1=O (stereo unspecified),8.22%
4,O=C1CC(=C(c2ccccc2)c2ccccc2)C(=O)N1CCCN1CCN(c2cccc(Cl)c2)CC1,59.9%
5,Cc1ccccc1N1CCN(CCCN2C(=O)CC(=C(c3ccccc3)c3ccccc3)C2=O)CC1,7.38%
6,O=Cc1ccccc1OCc1ccc2c(c1)OCO2,12.1%
7,CCOc1ccccc1NC(=O)Nc1ccc2c(c1)OCO2,0.34%
8,COc1ccc(-c2nnc(SC3CCOC3=O)n2C2CCCCC2)cc1OC (stereo unspecified),-0.52%
9,Cn1c2ccccc2c(=O)c2ccc(F)cc21,38.4%
10,Cc1ccccc1N1CC(=O)N(c2ccccc2C)CC1=O,-15.8%
11,COc1ccc(C2/C=C\CN(C(=O)C3CCCC3)[C@H](Cc3ccccc3)C(=O)N2Cc2ccc(F)cc2)cc1 (stereo partly specified),5.26%
12,COc1ccc(CNC(=O)C2(C)Cc3ccccc3C(=O)O2)cc1 (stereo unspecified),-2.25%
13,Nc1ccc2nc(-c3ccccc3)c(-c3ccccc3)nc2c1,5.14%
14,Nc1ccc2nc(-c3ccccc3)[nH]c2c1,-2.77%
15,O=C(NCc1ccc(F)cc1)C1CCCN(C(=O)NCc2ccccc2)C1 (stereo unspecified),0.48%
16,CCc1ccc2c(c1)C1(NN=C(c3ccc(C)cc3)S1)C(=O)N2 (stereo unspecified),5.72%
17,Cc1ccc(C2(CC(=O)O)CCOC(C)(C)C2)cc1 (stereo unspecified),5.71%
18,Cc1cc(C)c(OCC(=O)Nc2ccccc2N2CCOCC2)c(C)c1,-8.49%
19,Cc1ccc(CSc2nc3ccccc3c(=O)n2C)cc1,6.4%
20,Cn1c(SCc2ccccc2)nc2ccsc2c1=O,33.7%
21,O=C(Nc1cccnc1Cl)c1cc([N+](=O)[O-])ccc1Cl,8.38%
22,OCCN(Cc1ccccc1)Cc1cccc(C(F)(F)F)c1,20.1%
23,COc1ccccc1/C=C/C(=O)OCC(=O)N1CCc2ccccc21,4.74%
24,O=C(c1cccs1)N1CCC(c2nc3c(nnn3Cc3cccc(Cl)c3)c(=O)[nH]2)CC1,6.04%

row,Compound,inhibition
1,O=c1[nH]c(C2CCN(S(=O)(=O)c3ccccc3)CC2)nc2c1nnn2Cc1cccc(Cl)c1,4.46%
2,O=C1CSC(c2ccccc2)N1CC12CC3CC(CC(O)(C3)C1)C2 (stereo unspecified),-2.58%
3,CCOc1ccc(NC(=O)CN(C)C(=O)c2cc3c(s2)CCC(C)C3)cc1OCC (stereo unspecified),1.11%
4,COc1ccc(-c2nc(NC(=O)Cn3cnnn3)sc2C)cc1,-7.31%
5,COc1ccc(-c2nc(NC(=O)CSCCO)sc2C)cc1,2.7%
6,CCOc1ccc(N2C(=O)CC(NC3CCN(C(=O)c4ccc(F)cc4)CC3)C2=O)cc1 (stereo unspecified),-3%
7,O=C(Oc1ccc(Br)cc1)c1cncc(Br)c1,-0.43%
8,Cc1cccc(OC(=O)c2cncc(Br)c2)c1,23.5%
9,O=C(CCC(=O)Nc1ccc(F)cc1)N/N=C/c1ccc(O)cc1O,-2.52%
10,CC1CCCCN1Cc1c(O)ccc2c(=O)c(-c3ccc(Cl)cc3)coc12 (stereo unspecified),0.71%
11,O=C1c2ccccc2C(=O)N1C(CO)C(O)c1ccc([N+](=O)[O-])cc1 (stereo unspecified),-1.67%
12,O=C(CSC(=S)N1CCOCC1)Nc1ccc(S(=O)(=O)Nc2ncccn2)cc1,-0.18%
13,CCCC(=O)NNc1c2ccccc2nc2ccccc12,-11.4%
14,O=C(NNc1c2ccccc2nc2ccccc12)c1ccc(O)cc1,13.8%
15,[O-][n+]1cccc(C(O)c2ccccc2)c1 (stereo unspecified),-13.5%
16,COC(=O)c1c(C)oc(C)c1S(=O)(=O)N1CCOCC1,-2.09%
17,C=CCNC(=O)C1CC(=O)N(c2ccc(OCC(=O)Nc3c(C)cccc3C)cc2)C1 (stereo unspecified),1.18%
18,Cc1nnc(C)n1/N=C/c1c(O)ccc2ccccc12,2.29%
19,Cc1nc2ccccc2c(=O)n1/N=C/c1c(O)ccc2ccccc12,9.53%
20,Clc1ccccc1COc1ccccc1-c1nnco1,19.4%
21,O=C(Oc1ccccc1-c1nnco1)c1ccccc1,-3.01%
22,C/C(=N/NC(=O)c1ccc(Br)o1)C(C)C,3.04%
23,COCCNC(=S)N1CCc2cc(OC)c(OC)cc2C1c1cccs1 (stereo unspecified),-7.46%
24,NC(=S)N/N=C\c1ccccc1OCc1ccccc1,49.5%

row,Compound,inhibition
1,NC(=S)N/N=C/c1ccccc1OCc1cccc(Cl)c1,2.95%
2,Cc1ccc(N2C(=O)c3cccc([N+](=O)[O-])c3C2=O)cc1C,-6.94%
3,COc1ccc(-c2cc3c(=O)n(CC(=O)NCCCN4CCN(Cc5ccccc5)CC4)ncn3n2)cc1,1.94%
4,COc1ccc(-c2cc3c(=O)n(CC(=O)NCCCN4CCC(N5CCCCC5)CC4)ncn3n2)cc1,2.99%
5,O=C(NCCC1=CCCCC1)C1CCN(C(=O)c2ccc(Br)cc2)CC1,5.13%
6,Cc1ccccc1OCCn1cc(C(=O)O)c2ccccc21,-0.94%
7,CCc1cc(C(=O)Nc2ncccc2O)sc1C,6.5%
8,O=C(CCS(=O)(=O)c1ccc(F)cc1)Nc1nc(-c2ccncc2)cs1,31.5%
9,Cc1ccnc2nc(C(=O)Nc3nc(-c4ccccn4)cs3)nn12,0.14%
10,O=C(CCS(=O)(=O)c1ccccc1)Nc1nc(-c2ccc(F)cc2)cs1,8.67%
11,COc1cccc(-c2nc(CS(=O)(=O)CC(=O)NCCCN3CCc4ccccc4C3)c(C)o2)c1,-28.4%
12,CCCc1cc(=O)n2[nH]cnc2n1,-4.95%
13,Cc1cc(C)n(CCOc2ccc(Br)cc2)n1,2.96%
14,COc1ccc(/C=N/Nc2ncnc3sc4c(c23)CCCC4)cc1OC,-2.36%
15,c1csc(CCNc2ncnc3sc4c(c23)CCC4)c1,1.63%
16,CC(=O)CSc1nnc2cc(C)c3ccccc3n12,0.13%
17,CC(=O)N1CCN(c2ccc(NC(=O)c3cccc(OCc4ccccc4)c3)cc2)CC1,62.8%
18,Cn1c(=O)c2c(nc(NCC(O)CO)n2CCc2ccccc2)n(C)c1=O (stereo unspecified),2.12%
19,CN1CCN(c2ccc(NC(=O)c3cccc(S(=O)(=O)N4CCCC4)c3)cc2)CC1,-4.85%
20,Cc1[nH]n(-c2ccccc2)c(=O)c1C(c1cccc([N+](=O)[O-])c1O)c1c(C)[nH]n(-c2ccccc2)c1=O,-4.36%
21,COc1ccc(C(C[N+](=O)[O-])c2c(C)[nH]n(-c3ccccc3)c2=O)cc1 (stereo unspecified),32.3%
22,CCC1C(c2ccccc2)NC(c2ccccc2)CC1(O)c1ccc(F)cc1 (stereo unspecified),29.1%
23,CCN1CC(C)C(O)(c2ccccc2)CC1C (stereo unspecified),-1.44%
24,NC(=O)CC(NC(=O)Cc1cccc2ccccc12)c1ccc(N2CCC(Cc3ccccc3)CC2)c([N+](=O)[O-])c1 (stereo unspecified),-0.77%
